Results as given in the supplement of paper PMC5662767.
Where a name gives a salt, the structure may show the parent alone.

Tested on: Drosophila S2 cl14 SmoIP sensor cells
Test: normalized SmoIP GFP fluorescence (untreated unstimulated = 0%, untreated Hh-stimulated = 100%); higher = more Smo activation sensor fluorescence
Conditions: compound concentration: 2 uM, 24 h
[1] = stimulation: Hh conditioned medium (+Hh)
[2] = stimulation: mock conditioned medium (-Hh)
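Further: flow cytometry read-out as median GFP intensity of gated cells, compounds added 30 min before Hh-conditioned or mock medium, mock-treated cells serving as unstimulated baseline.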

Structure (SMILES)	normalized SmoIP GFP fluorescence [1] [%]	normalized SmoIP GFP fluorescence [2] [%]
CN(C)C1CCN(C(=O)c2ccc(NC(=O)Nc3ccc(-c4nc(N5CCOCC5)nc(N5CCOCC5)n4)cc3)cc2)CC1	53	-21.4
CC(C)N(CCCNC(=O)Nc1ccc(C(C)(C)C)cc1)C[C@H]1O[C@@H](n2cc(Br)c3c(N)ncnc32)[C@H](O)[C@@H]1O	140	0.986
CC(=O)N[C@@H](CS)C(=O)O [Acetylcysteine]	111	1.57
Cc1cc2c(F)c(Oc3ncnn4cc(OC[C@@H](C)OC(=O)[C@H](C)N)c(C)c34)ccc2[nH]1 [Brivanib-alaninate]	117	9
O=C(NOCC(O)CO)c1cc(Br)c(F)c(F)c1Nc1ccc(I)cc1F (configuration not stated)	132	16.8
Nc1ccc(-c2ccc3ncc4ccc(=O)n(-c5cccc(C(F)(F)F)c5)c4c3c2)cn1 [torin-2]	59.5	-9.64
COc1ccc2c(c1)c(CC(=O)N1CCOCC1)c(C)n2C(=O)c1ccc(Cl)cc1	108	-2.59
CC(=O)O[C@]1(C(C)=O)CC[C@H]2[C@@H]3C[C@H](C)C4=CC(=O)CC[C@]4(C)[C@H]3CC[C@@]21C [Medroxyprogesterone-acetate]	116	-1.83
O=C(c1ccc(OCCN2CCCCC2)cc1)c1c(-c2ccc(O)cc2)sc2cc(O)ccc12 [Evista]	118	6.52
N#Cc1c(Oc2ccc(F)c(NC(=O)Cc3cccc(C(F)(F)F)c3)c2)ccc2nc(NC(=O)C3CC3)sc12	126	-0.889
O=C(NC1CCOCC1)c1ccc(-c2cc(-c3c[nH]nc3-c3ccccn3)ccn2)cc1	168	-1.38
Cc1ccc(-c2cc(C(F)(F)F)nn2-c2ccc(S(N)(=O)=O)cc2)cc1 [Celecoxib]	111	2.11
CN1C(C(=O)Nc2ccccn2)=C(O)c2sc(Cl)cc2S1(=O)=O [lornoxicam-xefo]	129	-4.89
Nc1ncnc2n[nH]c(Nc3ccc(F)cc3)c12	89.9	2.64
NC(=O)c1ccc(-c2nc(-c3ccccn3)c(-c3ccc4c(c3)OCO4)[nH]2)cc1	130	-2.96
COc1cccc(Nc2c(C(N)=O)cnc3c(C)cc(S(=O)(=O)c4cccc(C(=O)N(C)C)c4)cc23)c1	111	-16.1
C[C@H](NC(=O)Cc1cc(F)cc(F)c1)C(=O)N[C@H](C(=O)OC(C)(C)C)c1ccccc1	146	4.93
CC(C)(C)NC(=O)[C@H]1CC[C@H]2[C@@H]3CC[C@H]4NC(=O)C=C[C@]4(C)[C@H]3CC[C@]12C [Finasteride]	77.5	-9.32
CC(C)(C)C#Cc1cc(N(C(=O)[C@H]2CC[C@H](C)CC2)[C@H]2CC[C@H](O)CC2)c(C(=O)O)s1	118	10.4
C[C@]1(O)C[C@@H](c2nc(-c3ccc4ccc(-c5ccccc5)nc4c3)c3c(N)nccn32)C1	108	-11
COc1ccc2c(c1)C(=O)N(CCc1ccc(S(=O)(=O)NC(=O)NC3CCCCC3)cc1)C(=O)C2(C)C [gliquidone]	105	-4.01
CN1CCN(c2ccc3nc(-c4c(N)c5c(F)cccc5[nH]c4=O)[nH]c3c2)CC1	63.2	69.1
COc1cc2ncnc(Oc3cccc(NC(=O)Nc4cc(C(C)(C)C(F)(F)F)on4)c3)c2cc1OC	138	-13.4
O=C(O)CCCCC(CCSCc1ccccc1)SCc1ccccc1 (configuration not stated)	112	-1.63

Structure (SMILES)	normalized SmoIP GFP fluorescence [1] [%]	normalized SmoIP GFP fluorescence [2] [%]
O=C1CN2Cc3c(ccc(Cl)c3Cl)N=C2N1 [anagrelide-hydrochloride]	108	-2.31
CNC(=O)Nc1ccc(-c2nc(N3CC4CCC(C3)O4)c3cnn(C4CCC5(CC4)OCCO5)c3n2)cc1	41.3	-8.33
O=C(NCCCNc1nc(Nc2cccc(NC(=O)N3CCCC3)c2)ncc1I)c1cccs1	257	78.4
CN1CCc2c(c3ccccc3n2Cc2ccc(C(=O)NO)cc2)C1 [tubastatin-a]	108	-3.05
O=C(NNc1ccccc1)c1ccncc1	105	-2.71
Cc1c(NC(=O)OC[C@@H]2COCCN2)cn2ncnc(Nc3ccc4c(cnn4Cc4cccc(F)c4)c3)c12	128	16.5
NC(=O)N1CCC(CC(=O)N2CCC(C3c4ncc(Br)cc4CCc4cc(Cl)cc(Br)c43)CC2)CC1 (configuration not stated)	127	10.1
O=C1Nc2ccccc2/C1=C1/Nc2ccccc2C1=O [Indirubin]	127	-11.4
CN(C)CC(c1ccc(O)cc1)C1(O)CCCCC1 (configuration not stated) [desvenlafaxine-succinate]	103	-5.38
CCOC(=O)[C@H](CCc1ccccc1)N[C@H]1CS[C@H](c2cccs2)CN(CC(=O)O)C1=O [temocapril-hcl]	111	0.785
Cn1c(=O)cc(N2CCC[C@@H](N)C2)n(Cc2cc(F)ccc2C#N)c1=O [trelagliptin]	104	3.18
CCCSc1nc(N[C@@H]2C[C@H]2c2ccc(F)c(F)c2)c2nnn([C@@H]3C[C@H](OCCO)[C@@H](O)[C@H]3O)c2n1 [ticagrelor]	113	-3.39
CCOC(=O)C1=C(C)NC(C)=C(C(=O)OC)C1c1cccc([N+](=O)[O-])c1 (configuration not stated) [Nitrendipine]	117	-12
COc1cc2nccc(Oc3ccc(NC(=O)NC4CC4)c(Cl)c3)c2cc1C(N)=O	99.3	7.92
Cc1cnc(Nc2ccc(N3CCN(C)CC3)cc2)nc1Nc1cccc(S(=O)(=O)NC(C)(C)C)c1	159	-5.35
CCC(=O)NCC[C@@H]1CCc2ccc3c(c21)CCO3 [Ramelteon]	95.6	-0.588
CC(C)c1nc(CN(C)C(=O)N[C@H](C(=O)N[C@@H](Cc2ccccc2)C[C@H](O)[C@H](Cc2ccccc2)NC(=O)OCc2cncs2)C(C)C)cs1 [Ritonavir]	109	-4.47
CC#CCn1c(N2CCC[C@@H](N)C2)nc2c1c(=O)n(Cc1nc(C)c3ccccc3n1)c(=O)n2C [linagliptin-bi-1356]	118	-0.264
COc1cccc2cc(-c3nc([C@H]4CC[C@H](C(=O)O)CC4)n4ncnc(N)c34)[nH]c12	54.2	-5.17
Nc1nc(Nc2ccc(S(N)(=O)=O)cc2)nn1C(=O)c1c(F)cccc1F	205	67.9
CC(C)C[C@@H](C(=O)N[C@H](C(=O)OC1CCCC1)c1ccccc1)[C@H](O)C(=O)NO [CHR-2797(Tosedostat)]	108	3.72
NCCCCCNCC12CC3CC(CC(C3)C1)C2 [iem-1754-dihydrobromide]	102	-2.31
CCCCNC(=O)NS(=O)(=O)c1ccc(C)cc1 [tolbutamide]	108	-16.8
O=C(CSc1nc2c(c(=O)n1-c1ccccc1)SCC2)Nc1ccc(-c2ccccc2)cn1	110	-3.16

Structure (SMILES)	normalized SmoIP GFP fluorescence [1] [%]	normalized SmoIP GFP fluorescence [2] [%]
O=C(Nc1ccccc1Br)N[C@@H]1CCN(c2ccc(C(F)(F)F)cn2)C1	137	-2.82
CC(C)(F)C[C@H](N[C@@H](c1ccc(-c2ccc(S(C)(=O)=O)cc2)cc1)C(F)(F)F)C(=O)NC1(C#N)CC1 [Odanacatib-(MK0822)]	110	-4.25
COCC[n+]1c2c(n(Cc3cnccn3)c1C)C(=O)c1ccccc1C2=O	101	-12.7
CCCCOc1ccc(CC(=O)NO)cc1 [bufexamac]	98.6	-3.05
CN1CCN(C(=O)c2cc3cc(Cl)ccc3[nH]2)CC1	101	-2.71
CC(C)[C@H](C(=O)Nc1ccc(C(=O)NO)cc1)c1ccccc1	299	60.6
O=C(Nc1cccc(Cl)c1)c1ccccn1	105	-2.93
O=c1cc(-c2ccc(O)cc2)oc2cc(O)cc(O)c12 [Apigenin]	140	-2.19
Cn1cc(C2=C(c3ccc(Cl)cc3Cl)C(=O)NC2=O)c2ccccc21	115	16.5
C[C@@H](c1ncncc1F)[C@](O)(Cn1cncn1)c1ccc(F)cc1F [Voriconazole]	101	1.57
O=C(Nc1ccncc1)c1cc([N+](=O)[O-])ccc1Cl	114	-2.82
CN[C@@H](C)C(=O)N[C@H](C(=O)N1CCC[C@H]1C(=O)Nc1snnc1-c1ccccc1)C1CCCCC1	85.6	4.68
CN1[C@@H]2CC[C@H]1C[C@@H](OC(=O)c1c[nH]c3ccccc13)C2 [Tropisetron-hydrochloride]	116	-14.9
COc1cc2ncnc(Nc3ccc(F)c(Cl)c3)c2cc1NC(=O)/C=C/CN1CCCCC1	163	12.5
Clc1ccc2c(c1)CCc1cccnc1C2=C1CCNCC1 [desloratadine]	109	1.21
Cc1[nH]nc2ccc(-c3cncc(OC[C@@H](N)Cc4ccccc4)c3)cc12	134	8.54
Cc1cccc(CC(=O)N2CCc3c2ccc(-c2cn(C)c4ncnc(N)c24)c3F)n1	102	-1.63
COc1ccc(-n2nc(C(N)=O)c3c2C(=O)N(c2ccc(N4CCCCC4=O)cc2)CC3)cc1	102	-1.56
Cn1nnc2c(C(N)=O)ncn2c1=O [Methazolastone]	110	3.18
CCCCNc1ccc(C(=O)OCCN(C)C)cc1 [tetracaine-hydrochloride-pontocaine]	117	-6.34
CC(COc1ccccc1)N(CCCl)Cc1ccccc1 (configuration not stated) [Phenoxybenzamine-hydrochloride]	148	-12.4
Fc1cc(-c2cccc3ncc(-c4cnn(C5CCNCC5)c4)nc23)cc(F)c1CN1CCOCC1	145	-4.08
CC[C@H](NC(=O)[C@H](C)NC)C(=O)N1C[C@@H](O)C[C@H]1Cc1c(-c2[nH]c3cc(F)ccc3c2C[C@@H]2C[C@H](O)CN2C(=O)[C@H](CC)NC(=O)[C@H](C)NC)[nH]c2cc(F)ccc12	78.2	-2.08
